Data on 26 compounds can be found in PubChem BioAssay (Tox21).

“And” between values parts separate entries of the source, which are not always exact repeats. Equal values may be shown once. Inconclusive results are not listed. A structure can be active in one record and inactive in another. The source made the active and inactive calls. Unless noted, calls come from the whole dose curve.

Assay [1] in a line: qHTS assay to identify small molecule antagonists of the sonic hedgehog signaling (Shh) pathway (AID 1259369). Note: nearly all actives have a fitted effect of over 45% in size. Note: potency is the fitted concentration of half-maximal effect. The method in brief:
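Read-out is luminescence from a firefly luciferase gene controlled by the Gli1 response element, in 3T3Gli1-Luc cells pre-incubated 4hr then exposed to compounds and conditioned medium for 24hr.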
A general note: Quantitative high-throughput screening tests each substance at several concentrations.

In assay [2] the target is Estrogen receptor beta (Homo sapiens) (UniProt Q92731). As to the kind of experiment: qHTS assay to identify small molecule agonists of the estrogen receptor beta (ER-beta) signaling pathway (AID 1259377; active = well fitted activation curve with a large enough effect in the signal ratio in the repeat runs, not every such curve was filed as active; the % refers to the signal ratio; note: potency is the fitted concentration of half-maximal effect). The method in brief:
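Read-out: beta-lactamase FRET fluorescence. Cell line: ER-beta-UAS-bla HEK293T in 2% charcoal-stripped FBS. Exposure: 16 hr at 37C. Substrate step: 2 h at room temperature.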

Assay [3] shares this target. As to the kind of experiment: qHTS assay to identify small molecule antagonists of the estrogen receptor beta (ER-beta) signaling pathway (AID 1259378; active = well fitted inhibition curve with a large enough effect in the signal ratio in the repeat runs, not every such curve was filed as active; the % refers to the signal ratio). Summed up:
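Antagonist mode: compounds added to beta-lactamase reporter HEK293T ER-beta-UAS cells stimulated with E2 (1nM final), 16 hr at 37C. LiveBLAzer B/G FRET substrate, 2 hours room temperature, fluorescence read-out.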

Assay [4] in a line: qHTS assay to identify small molecule agonists of the androgen receptor (AR) signaling pathway in the presence of an antagonist - cell viability counter screen (AID 1259379; active = well fitted curve in the direction sought with a large enough effect in the repeat runs; an effect the other way counts as inactive or inconclusive; note: nearly all actives have a fitted effect of over 25% in size; note: potency is the fitted concentration of half-maximal effect;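 for activity change, negative = cytotoxicity: MDA-kb2 human breast cancer cells carrying an MMTV luciferase reporter; series mostly up to about 92 µM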). Summed up: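 Each compound was tested at 15 concentrations on MDA-kb2 cells in the presence of 3.0uM nilutamide. Viability was measured by CellTiter-Fluor fluorescence after a 16 hr incubation at 37C in a CO2-free atmosphere.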

Assay [5] in a line: qHTS assay to identify small molecule agonists of the estrogen receptor beta (ER-beta) signaling pathway - cell viability counter screen (AID 1259380; active = well fitted curve in the direction sought with a large enough effect in the repeat runs; an effect the other way counts as inactive or inconclusive; note: nearly all actives have a fitted effect of over 30% in size; note: potency is the fitted concentration of half-maximal effect). Summed up: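 Compounds dissolved in DMSO were pin-transferred onto ER-beta-UAS-bla HEK293T cells that had settled 6 hr, and exposure ran 16 hr at 37C. Following the reporter read, CellTiter-Glo luminescence after 30 min at room temperature indicated cytotoxicity.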

Assay [6] is described as follows: qHTS assay to identify small molecule antagonists of the estrogen receptor beta (ER-beta) signaling pathway - cell viability counter screen (AID 1259382; active = well fitted curve in the direction sought with a large enough effect in the repeat runs; an effect the other way counts as inactive or inconclusive; note: nearly all actives have a fitted effect of over 55% in size; note: potency is the fitted concentration of half-maximal effect;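 for activity change, negative = cytotoxicity: HEK293T cells carrying ER-beta-UAS-bla reporter stimulated with estradiol; series mostly up to about 92 µM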). Summed up: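 CellTiter-Glo ATP luminescence measured after the LiveBLAzer read in the same wells; ER-beta-UAS-bla HEK293T cells, 16 hr compound treatment with 1nM 17-beta-estradiol agonist at 37C, 5% CO2.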
Assay [7] addresses Estrogen receptor (Homo sapiens) (UniProt P03372). As to the kind of experiment: qHTS assay to identify small molecule agonists of the estrogen receptor alpha (ER-alpha) signaling pathway in the presence of an antagonist (AID 1259383). For activation: top concentration of the series differs between compounds. Note: nearly all actives have a fitted effect of over 15% in size. Note: potency is the fitted concentration of half-maximal effect. The method in brief: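 Luminescent ERE-luciferase reporter, VM7Luc4E2 cells (endogenous ER-alpha); 10.0nM ICI-182,780 final; 15-point compound titration; 22hr at 37C; ONE-Glo, 30min RT.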

The target in assay [8] is Thyrotropin receptor (Homo sapiens) (UniProt P16473). As to the kind of experiment: qHTS assay to identify small molecule antagonists of the thyroid stimulating hormone receptor (TSHR) signaling pathway (AID 1259385). Note: nearly all actives have a fitted effect of over 20% in size. Summed up: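 Antagonist mode: compound-treated TSHR-expressing HEK293 cells were stimulated with 1.5 ng/mL TSH (final) in presence of Ro20-1724 for 30 min at RT. HTRF cAMP detection after 1 h; each compound tested at 15 concentrations, triplicate.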
Thyrotropin receptor (Homo sapiens), sequence (P16473 whole entry, looked up): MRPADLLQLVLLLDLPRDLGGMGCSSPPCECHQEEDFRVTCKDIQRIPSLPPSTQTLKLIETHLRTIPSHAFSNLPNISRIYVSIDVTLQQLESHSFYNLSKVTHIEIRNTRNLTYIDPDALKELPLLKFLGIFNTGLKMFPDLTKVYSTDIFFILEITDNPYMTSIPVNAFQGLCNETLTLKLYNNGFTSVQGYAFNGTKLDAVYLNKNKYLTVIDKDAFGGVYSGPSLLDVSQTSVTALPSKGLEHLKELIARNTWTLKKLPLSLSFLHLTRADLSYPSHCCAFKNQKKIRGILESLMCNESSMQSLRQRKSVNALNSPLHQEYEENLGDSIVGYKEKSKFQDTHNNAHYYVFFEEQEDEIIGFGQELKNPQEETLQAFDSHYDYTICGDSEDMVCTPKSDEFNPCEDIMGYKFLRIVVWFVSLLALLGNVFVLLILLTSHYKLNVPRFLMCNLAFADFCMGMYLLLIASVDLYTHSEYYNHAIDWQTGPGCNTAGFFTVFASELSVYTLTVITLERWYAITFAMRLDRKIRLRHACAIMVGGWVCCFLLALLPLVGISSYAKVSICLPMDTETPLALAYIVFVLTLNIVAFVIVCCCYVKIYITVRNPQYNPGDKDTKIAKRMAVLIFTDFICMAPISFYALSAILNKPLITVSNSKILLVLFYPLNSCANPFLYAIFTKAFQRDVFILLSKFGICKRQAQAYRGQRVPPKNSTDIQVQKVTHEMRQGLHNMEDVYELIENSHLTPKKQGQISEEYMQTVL

The nature of assay [9]: qHTS assay to identify small molecule agonists or antagonists of the thyroid stimulating hormone receptor (TSHR) signaling pathway - wild type cell line counter screen (AID 1259384). The method in brief:
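Counter screen in untransfected Hek293: compounds (15-point titration, triplicate) plus phosphodiesterase inhibitor Ro20-1724 added after 18 h plating; 30 min RT. Intracellular cAMP via competitive d2/cryptate immunoassay, 1 h incubation.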
% is set by controls: 0 for no effect and ±100 for the full control effect.

Estrogen receptor beta (Homo sapiens), sequence (Q92731 whole entry, looked up): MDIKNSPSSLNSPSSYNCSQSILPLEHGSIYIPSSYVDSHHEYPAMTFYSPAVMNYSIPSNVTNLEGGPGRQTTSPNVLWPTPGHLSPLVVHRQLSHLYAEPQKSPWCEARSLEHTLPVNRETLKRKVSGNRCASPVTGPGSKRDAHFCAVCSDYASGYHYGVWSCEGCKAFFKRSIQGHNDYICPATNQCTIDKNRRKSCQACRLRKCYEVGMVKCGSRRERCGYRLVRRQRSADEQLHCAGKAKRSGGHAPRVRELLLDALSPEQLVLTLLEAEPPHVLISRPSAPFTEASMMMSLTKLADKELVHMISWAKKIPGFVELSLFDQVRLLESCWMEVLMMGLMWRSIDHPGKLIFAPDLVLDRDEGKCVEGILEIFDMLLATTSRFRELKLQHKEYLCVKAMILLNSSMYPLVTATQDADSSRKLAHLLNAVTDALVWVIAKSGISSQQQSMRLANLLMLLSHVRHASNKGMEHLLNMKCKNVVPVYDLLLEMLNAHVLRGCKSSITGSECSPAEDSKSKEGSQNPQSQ
Estrogen receptor (Homo sapiens), sequence (P03372 whole entry, looked up): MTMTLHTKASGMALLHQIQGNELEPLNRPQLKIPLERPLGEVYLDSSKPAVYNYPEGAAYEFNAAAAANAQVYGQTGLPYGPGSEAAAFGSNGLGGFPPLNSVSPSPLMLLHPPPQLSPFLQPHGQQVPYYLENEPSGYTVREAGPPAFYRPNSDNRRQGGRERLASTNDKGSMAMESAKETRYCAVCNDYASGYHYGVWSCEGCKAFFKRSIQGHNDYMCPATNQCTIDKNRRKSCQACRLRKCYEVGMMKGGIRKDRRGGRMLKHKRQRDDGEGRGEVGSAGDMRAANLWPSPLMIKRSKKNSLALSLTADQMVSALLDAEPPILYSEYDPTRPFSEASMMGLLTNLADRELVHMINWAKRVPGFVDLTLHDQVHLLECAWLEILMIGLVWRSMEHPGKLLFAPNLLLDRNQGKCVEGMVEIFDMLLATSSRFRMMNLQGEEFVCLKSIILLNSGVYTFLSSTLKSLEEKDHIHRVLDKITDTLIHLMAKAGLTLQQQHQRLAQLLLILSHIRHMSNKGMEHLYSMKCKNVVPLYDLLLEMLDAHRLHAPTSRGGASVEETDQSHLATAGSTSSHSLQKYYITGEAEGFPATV

As to `CS(=O)(=O)Cl`, the Potency entry in [1], in assay [2], in assay [4], in [5], in assay [6] and in [7] was “inactive” in each case. In addition, the outcome in [3] and in assay [8] was inactive.
For the compound `COc1ccccc1OC`, the Potency entry in assay [1], in [2], in assay [4], in [5], in assay [6] and in assay [7] was “inactive” in each case. For the same compound, the result in [3], in assay [9] and in assay [8] was inactive.
As to `Cc1ccc2c(c1)C1CN(C)CCC1N2` (stereo not drawn), the figures for the activity change, negative = inhibition in assay [1] and in [8] were 7.51% [at 19 µM] (inactive) and 8.62% [at 19 µM] (inactive), respectively. Further, the activation is -2.72% [at 19 µM] (inactive) in assay [2] and 0.841% [at 19 µM] (inactive) in [7]. Also, in [3], the activity, negative = inhibition is 2.34% [at 19 µM] (inactive). The activity change, negative = cytotoxicity in assay [4] was 0.715% [at 19 µM] (inactive); in [5], -1.6% [at 19 µM] (inactive); in [6], 0.836% [at 19 µM] (inactive). The cAMP activity change in assay [9] is -0.0429% [at 18.9 µM] (inactive).
Regarding `CC1NCCOC1c1ccccc1` (stereo not drawn), the Potency entry in [1], in assay [2], in [4], in assay [5], in assay [6] and in [7] was “inactive” each time. In addition, the result in [3], in [9] and in assay [8] was inactive.
Consider `CC(C)(C)C(=O)Cl`, for which the Potency entry in [1], in assay [2], in [4], in [5], in assay [6] and in assay [7] was “inactive” throughout. For the same compound, the result in assay [3], in assay [9] and in assay [8] was inactive.
Consider `CCC(C(N)=O)N1CCCC1=O` (stereo not drawn), for which the Potency entry in [1], in [2], in assay [4], in assay [5], in [6] and in assay [7] was “inactive” each time. Moreover, the compound was called inactive in assay [3], in assay [9] and in [8].
Turning to `O=C1C2CC=CCC2C(=O)N1SC(Cl)(Cl)Cl` (stereo not drawn), the Potency result in assay [1] was “inactive and 2.69 µM (active)”; in [2], 8.6 µM (active); in assay [4], 30.1 µM (active); in [5], “inactive and 30.1 µM (active)”; in assay [6], “inactive and 30.1 µM (active)”; in assay [7], 2.42 µM (active) and inactive. The call in [3], in assay [9] and in assay [8] was inactive.
Turning to `CN(CCO)CCO`, the Potency entry in [1], in assay [2], in assay [4], in assay [5], in assay [6] and in assay [7] was “inactive” in each case. In addition, the outcome in assay [3] and in assay [9] was inactive.
In the case of `O=C1CC(=O)NC(=O)N1`, the Potency result in [1], in assay [2], in [4], in assay [5], in assay [6] and in [7] was “inactive” each time. In addition, the compound was called inactive in assay [3] and in assay [9].
As for `CCOC(=O)CCl`, the Potency result in assay [1], in assay [2], in assay [4], in [5], in assay [6] and in [7] was “inactive” each time. Further, the outcome in assay [3], in [9] and in assay [8] was inactive.
Consider `c1cncc([C@@H]2CCCCN2)c1`, for which the Potency entry in assay [1], in assay [2], in [4], in [5], in assay [6] and in assay [7] was “inactive” throughout. Moreover, the outcome in [3] and in assay [8] was inactive.
As for `CC(C)[N+](C)(CCC(C(N)=O)(c1ccccc1)c1ccccc1)C(C)C`, the Potency entry in assay [1], in assay [2], in assay [4], in [5], in [6] and in assay [7] was “inactive” in each case. Also, the outcome in assay [3], in assay [9] and in [8] was inactive.
Regarding `O=P(O)(O)CN(CP(=O)(O)O)CP(=O)(O)O`, the Potency entry in assay [1], in assay [2], in assay [4], in [5], in assay [6] and in [7] was “inactive” throughout. In addition, the compound was classed as inactive in assay [3] and in [8].
Regarding `CC(O)CCl` (stereo not drawn), the Potency result in assay [1], in assay [2], in assay [4], in assay [5], in assay [6] and in [7] was “inactive” each time. Also, the compound was called inactive in assay [3] and in [8].
On to `O=C(O)c1c(Cl)ccc2cc(Cl)cnc12`, for which the Potency entry in assay [1], in assay [2], in assay [4], in assay [5], in [6] and in assay [7] was “inactive” in each case. The compound was called inactive in assay [3], in assay [9] and in assay [8].
As to `S=C=S`, the Potency result in [1], in assay [2], in assay [4], in assay [5], in assay [6] and in assay [7] was “inactive” throughout. Besides, the outcome in assay [3] and in [9] was inactive.
As for `CC(C)(O)C(Cl)(Cl)Cl`, the Potency result in [1], in assay [2], in [4], in assay [5], in [6] and in [7] was “inactive” each time. In addition, the compound was classed as inactive in assay [3], in assay [9] and in [8].
Regarding `ClC1=C(Cl)C2(Cl)C(CBr)CC1(Cl)C2(Cl)Cl` (stereo not drawn), the Potency result in assay [1], in assay [2], in assay [4], in assay [5], in [6] and in assay [7] was “inactive” each time. Further, the result in assay [3], in assay [9] and in assay [8] was inactive.
As to `O=C(Cl)CCl`, the Potency result in [1], in assay [2], in assay [4], in [5], in assay [6] and in [7] was “inactive” in each case. Also, the compound was classed as inactive in assay [3] and in [9].
As to `COP(=O)(OC)O/C(C)=C/C(=O)N(C)C`, the Potency entry in assay [1], in assay [2], in [4], in assay [5], in assay [6] and in assay [7] was “inactive” each time. Moreover, the result in assay [3], in assay [9] and in assay [8] was inactive.
Turning to `C1CN2CCC1CC2`, the Potency result in assay [1], in [2], in [4], in assay [5], in [6] and in assay [7] was “inactive” throughout. The outcome in [3] and in assay [9] was inactive.
Regarding `CC(=O)CN(CC(C)=O)N=O`, the Potency entry in assay [1], in [2], in [4], in [5], in assay [6] and in [7] was “inactive” each time. The outcome in assay [3] and in assay [9] was inactive.
As for `COc1cccc(C=O)c1`, the Potency entry in assay [1], in assay [2], in assay [4], in [5], in assay [6] and in [7] was “inactive” throughout. Also, the outcome in assay [3], in assay [9] and in assay [8] was inactive.
Regarding `CCOP(=S)(OCC)Oc1ccc(Cl)cc1Cl`, the Potency result in [1], in [2], in assay [4], in assay [5], in assay [6] and in [7] was “inactive” in each case. Besides, the result in [3], in [9] and in assay [8] was inactive.
Turning to `CC(Cc1ccccc1)NCCn1cnc2c1c(=O)n(C)c(=O)n2C` (stereo not drawn), the Potency result in assay [1], in assay [2], in assay [4], in assay [5], in [6] and in assay [7] was “inactive” in each case. In addition, the result in [3] and in assay [8] was inactive.
As to `CN=CNc1ccc(C)cc1C`, the Potency result in assay [1], in assay [2], in assay [4], in [5], in assay [6] and in assay [7] was “inactive” throughout. Also, the result in assay [3], in [9] and in [8] was inactive.
